In PubChem BioAssay (Tox21):
A number with no mark means an inactive call. Results filed as inconclusive are left out. A call without a number means that no potency is given here. The source made the active and inactive calls. Unless noted, the call rests on the fitted dose curve; in most records, active means well fitted curve in the direction sought with a large enough effect in the repeat runs; inconclusive means weak or mixed curves; inactive means no such curve, though single readings can be large; an effect the other way counts as inactive or inconclusive.

Legend:
[1] = A CellTox Green Cytotoxicity Assay to monitor cytotoxicity in HepG2 cells - 8 hour (AID 1224890); further: nearly all actives have a fitted effect of over 45% in size
Procedure, shortened: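 Fluorescent DNA-binding dye, 600 HepG2 cells/well, 5 h preincubation then compound in DMSO; same plates read at 0–40 h, 37 C.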

[2] = qHTS assay to identify small molecule antagonists of the estrogen receptor alpha (ER-alpha) signaling pathway using the BG1 cell line in the presence of 0.1 nM 17-beta-estradiol - cell viability counter screen (AID 1259241); further: nearly all actives have a fitted effect of over 40% in size
Procedure, shortened: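 Following 5 days in phenol red-free medium with charcoal-stripped serum, VM7Luc4E2 cells received test compounds alongside 0.1 nM 17beta-estradiol (final) at 37C for 22 hr. Live cells were then quantified via protease-substrate fluorescence.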

[3] = qHTS assay to identify small molecule antagonists of the androgen receptor (AR) signaling pathway using the MDA cell line in the presence of 0.5 nM R1881 - cell viability counter screen (AID 1259242); further: nearly all actives have a fitted effect of over 45% in size
Procedure, shortened: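 Human breast carcinoma MDA-kb2 cells, cultured without CO2, receive compounds alongside 0.5 nM (final) R1881 agonist. After 16 hr at 37C, viability is taken as live-cell protease signal.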

[4] = target: Estrogen receptor (Homo sapiens) (UniProt P03372); experiment: qHTS assay to identify small molecule antagonists of the estrogen receptor alpha (ER-alpha) signaling pathway using the BG1 cell line in the presence of 0.1 nM 17-beta-estradiol (AID 1259244); further: nearly all actives have a fitted effect of over 50% in size
Estrogen receptor (Homo sapiens), sequence (P03372 whole entry, looked up): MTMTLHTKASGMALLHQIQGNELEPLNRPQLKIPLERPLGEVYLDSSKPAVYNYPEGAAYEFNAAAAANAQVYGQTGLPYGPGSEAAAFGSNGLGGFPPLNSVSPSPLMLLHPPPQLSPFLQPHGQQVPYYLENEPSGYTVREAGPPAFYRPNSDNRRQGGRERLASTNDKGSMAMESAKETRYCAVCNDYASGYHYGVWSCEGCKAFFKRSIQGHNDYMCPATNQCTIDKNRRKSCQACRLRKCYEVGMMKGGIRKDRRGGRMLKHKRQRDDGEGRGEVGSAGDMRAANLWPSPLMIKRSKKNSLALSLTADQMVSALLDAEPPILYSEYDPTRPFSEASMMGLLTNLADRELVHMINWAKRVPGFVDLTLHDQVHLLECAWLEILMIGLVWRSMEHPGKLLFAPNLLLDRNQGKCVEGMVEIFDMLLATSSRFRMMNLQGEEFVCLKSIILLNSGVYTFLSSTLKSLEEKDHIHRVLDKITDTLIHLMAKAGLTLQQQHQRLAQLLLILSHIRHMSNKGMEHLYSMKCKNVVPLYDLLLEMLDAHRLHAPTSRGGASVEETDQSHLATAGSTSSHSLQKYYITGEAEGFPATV
Procedure, shortened: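 Seeding of stripped-serum-adapted VM7Luc4E2 cells, 24 h attachment, compound transfer, then 0.1 nM final 17beta-estradiol; after 22 h incubation, ONE-Glo reagent and luminescence reading.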

[5] = qHTS assay to identify small molecule HDAC inhibitors (AID 1259364); further: potency means the concentration at half of the fitted maximal effect;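 further: wild-type HCT-116 cells with endogenous class I/II HDAC activity; nearly all actives have a fitted effect of over 45% in size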; on activity change, negative = inhibition: top concentration of the series differs between compounds
Procedure, shortened: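 After a 2 hr compound incubation (37C, 5% CO2), HCT-116 cells seeded at 1,500/well the day before received HDAC-Glo reagent; signal read as luminescence after 30 min at room temperature.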

[6] = qHTS assay to identify small molecule HDAC inhibitors - cell viability counter screen (AID 1259365); further: series mostly up to about 92 µM; nearly all actives have a fitted effect of over 50% in size
Procedure, shortened: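 HCT-116 wild-type, overnight attachment; 2hr drug exposure, 37C; CellTiter-Glo luminescent ATP readout after 30min RT.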

[7] = qHTS assay to identify small molecule agonists of the sonic hedgehog signaling (Shh) pathway - cell viability counter screen (AID 1259366); further: nearly all actives have a fitted effect of over 50% in size
Procedure, shortened: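 Compounds in DMSO were pin-transferred onto 3T3 Gli1-Luc cells that had settled 4hr; plates then stood 24hr at 37C and 5% CO2. One hour before the end, CellTiter-Fluor was added and fluorescence recorded.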

[8] = qHTS assay to identify small molecule antagonists of the sonic hedgehog signaling (Shh) pathway - cell viability counter screen (AID 1259367); further: nearly all actives have a fitted effect of over 55% in size
Procedure, shortened: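 Viability was read by CellTiter-Fluor fluorescence in the same wells, reagent added 23 hr into compound treatment and incubated 1 hr at 37C. The 3T3 Gli1-Luc reporter cells (2,000/well) received conditioned medium after compound and ran 24 hr.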

[9] = qHTS assay to identify small molecule agonists of the sonic hedgehog signaling (Shh) pathway (AID 1259368; calls by dose curve;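 further: NIH/3T3-derived 3T3Gli1-Luc cells carrying a stable Gli1-driven firefly luciferase reporter; series mostly up to about 92 µM; nearly all actives have a fitted effect of over 15% in size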)
Procedure, shortened: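 Stable NIH/3T3 Gli1-Luc reporter clone; 24 hr cpd exposure after a 4 hr settling period; luminescence endpoint.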

[10] = qHTS assay to identify small molecule antagonists of the sonic hedgehog signaling (Shh) pathway (AID 1259369; calls by dose curve; further: nearly all actives have a fitted effect of over 45% in size)
Procedure, shortened: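 Gli1 transcriptional reporter (firefly Luc) in NIH/3T3 background, conditioned-medium activated. 24hr exposure, luminescence endpoint.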

[11] = qHTS assay to identify small molecule agonists of the androgen receptor (AR) signaling pathway in the presence of an antagonist - cell viability counter screen (AID 1259379);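 further: MDA-kb2 human breast cancer cells carrying an MMTV luciferase reporter; series mostly up to about 92 µM; nearly all actives have a fitted effect of over 25% in size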
Procedure, shortened: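 Counter screen for cell viability run in parallel with the AR agonist-mode luciferase assay. MDA-kb2 cells were co-treated with nilutamide (3.0uM final) and compounds, then incubated 16 hr at 37C, and CellTiter-Fluor fluorescence was measured.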

[12] = qHTS assay to identify small molecule antagonists of the estrogen receptor beta (ER-beta) signaling pathway - cell viability counter screen (AID 1259382);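 further: HEK293T cells carrying ER-beta-UAS-bla reporter stimulated with estradiol; series mostly up to about 92 µM; nearly all actives have a fitted effect of over 55% in size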
Procedure, shortened: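 HEK293T ER-beta-UAS-bla, 2% charcoal-stripped FBS; compounds + 1nM E2 16 hr 37C; CellTiter-Glo luminescence, 30 min RT.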

[13] = target: Estrogen receptor (Homo sapiens) (UniProt P03372); experiment: qHTS assay to identify small molecule agonists of the estrogen receptor alpha (ER-alpha) signaling pathway in the presence of an antagonist (AID 1259383; calls by dose curve; further: nearly all actives have a fitted effect of over 15% in size; further: potency means the concentration at half of the fitted maximal effect; on activation: top concentration of the series differs between compounds)
Procedure, shortened: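 ER-alpha agonism measured under antagonist challenge: 10.0nM ICI-182,780 (final) plus compound, 15 concentrations, 22hr, VM7Luc4E2 ERE-luciferase cells. Read by luminescence.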

[14] = qHTS assay to identify small molecule agonists of the estrogen receptor beta (ER-beta) signaling pathway - cell viability counter screen (AID 1259380); further: nearly all actives have a fitted effect of over 30% in size
Procedure, shortened: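 In this qHTS counter screen, HEK293T cells carrying an ER-beta/UAS beta-lactamase reporter, grown in 2% charcoal-stripped FBS, received compound for 16 hr; ATP-based CellTiter-Glo luminescence was then read after 30 min at room temperature.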

[15] = qHTS assay to identify small molecule phospholipidosis (PLD) inducers (AID 1259344; active means well fitted curve in the direction sought with a large enough effect; an effect the other way counts as inactive or inconclusive)
Procedure, shortened: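 Phospholipid accumulation was scored by imaging: fixed, Hoechst-counterstained HepG2 cells stained with LipidTOX Red after 24 h compound exposure at 37 C. Read-outs were pit count and pit intensity per well or per cell, with amiodarone and DMSO controls.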

[16] = target: Estrogen receptor beta (Homo sapiens) (UniProt Q92731); experiment: qHTS assay to identify small molecule agonists of the estrogen receptor beta (ER-beta) signaling pathway (AID 1259377; active means well fitted activation curve with a large enough effect in the signal ratio in the repeat runs, not every such curve was filed as active; the % refers to the signal ratio)
Estrogen receptor beta (Homo sapiens), sequence (Q92731 whole entry, looked up): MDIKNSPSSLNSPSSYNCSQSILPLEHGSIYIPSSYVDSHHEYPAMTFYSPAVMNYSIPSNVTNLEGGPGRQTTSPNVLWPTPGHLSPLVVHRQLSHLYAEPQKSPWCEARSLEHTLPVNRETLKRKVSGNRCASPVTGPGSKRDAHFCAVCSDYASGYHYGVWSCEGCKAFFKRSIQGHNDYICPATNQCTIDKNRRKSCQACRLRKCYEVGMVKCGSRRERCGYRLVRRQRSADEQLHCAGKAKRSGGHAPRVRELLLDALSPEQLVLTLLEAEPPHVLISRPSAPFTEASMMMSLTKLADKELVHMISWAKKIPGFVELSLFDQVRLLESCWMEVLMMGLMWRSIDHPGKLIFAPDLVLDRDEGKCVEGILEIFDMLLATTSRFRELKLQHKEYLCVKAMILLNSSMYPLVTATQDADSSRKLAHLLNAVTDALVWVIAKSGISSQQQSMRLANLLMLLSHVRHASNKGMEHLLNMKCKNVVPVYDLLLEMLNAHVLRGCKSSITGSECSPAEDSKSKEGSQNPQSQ
Procedure, shortened: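 qHTS in ER-beta-UAS-bla HEK293T cells: 6 hr settling, then 16 hr compound at 37C, then LiveBLAzer substrate 2 h at RT before fluorescence reading.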

[17] = target: Estrogen receptor beta (Homo sapiens) (UniProt Q92731); experiment: qHTS assay to identify small molecule antagonists of the estrogen receptor beta (ER-beta) signaling pathway (AID 1259378; active means well fitted inhibition curve with a large enough effect in the signal ratio in the repeat runs, not every such curve was filed as active; the % refers to the signal ratio)
Procedure, shortened: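 Antagonist mode: compounds added to beta-lactamase reporter HEK293T ER-beta-UAS cells stimulated with E2 (1nM final), 16 hr at 37C. LiveBLAzer B/G FRET substrate, 2 hours room temperature, fluorescence read-out.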

[18] = qHTS assay to identify small molecule agonists or antagonists of the thyroid stimulating hormone receptor (TSHR) signaling pathway - wild type cell line counter screen (AID 1259384; calls by dose curve)
Procedure, shortened: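 Counter screen in untransfected Hek293: compounds (15-point titration, triplicate) plus phosphodiesterase inhibitor Ro20-1724 added after 18 h plating; 30 min RT. Intracellular cAMP via competitive d2/cryptate immunoassay, 1 h incubation.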

CCc1cnc(C(=O)O)c(C(=O)O)c1
Potency [1]: inactive
Potency [2]: inactive
Potency [3]: inactive
Potency [4]: inactive
Potency [5]: inactive
outcome [6]: inactive
Potency [7]: inactive
Potency [8]: inactive
Potency [9]: inactive
Potency [10]: inactive
Potency [11]: inactive
Potency [12]: inactive
Potency [13]: inactive

c1ccc(-c2ccc(-c3ccccc3)cc2)cc1
cytotoxicity increase [1]: -1.41% [at 15.8 µM]
activity change, negative = cytotoxicity [2]: 0.519% [at 19 µM]
viability change, negative = cytotoxic [3]: 1.4% [at 19 µM]
activity change, negative = inhibition [4]: 56.5% [at 19 µM]
Potency [5]: 4450 nM (active)
activity change, negative = cytotoxicity [6]: 0.606% [at 19 µM]
viability change, negative = cytotoxic [7]: 0.865% [at 19 µM]
viability change, negative = cytotoxic [8]: -1.08% [at 19 µM]
activity change [9]: 4.66% [at 18.9 µM, hits give high values]
activity change, negative = inhibition [10]: 32.6% [at 19 µM]
activity change, negative = cytotoxicity [11]: -0.211% [at 19 µM]
activity change, negative = cytotoxicity [14]: 0.175% [at 19 µM]
activity change, negative = cytotoxicity [12]: -1.89% [at 19 µM]
Potency [13]: 629 nM (active)

CC1=C(C)C(=O)C(C(CCCCCC(=O)O)c2ccccc2)=C(C)C1=O (centres undefined)
Potency [1]: inactive
Potency [2]: inactive
Potency [3]: inactive
Potency [4]: inactive
Potency [15]: inactive
Potency [5]: inactive
outcome [6]: inactive
Potency [9]: inactive
Potency [10]: inactive
Potency [16]: inactive
Potency [11]: inactive
Potency [12]: inactive
Potency [13]: inactive

CCCCCC1CCC(=O)O1 (centres undefined)
Potency [1]: inactive
Potency [2]: inactive
Potency [3]: inactive
Potency [4]: inactive
Potency [5]: inactive
outcome [6]: inactive
Potency [7]: inactive
Potency [8]: inactive
Potency [9]: inactive
Potency [10]: inactive
Potency [16]: inactive
Potency [17]: inactive
Potency [11]: inactive
Potency [14]: inactive
Potency [12]: inactive
Potency [13]: inactive
outcome [18]: inactive

O=C(O)c1ccccc1-n1cc(C(=O)O)c(=O)c2cc(Nc3c(F)cc(F)cc3Cl)c(Cl)cc21
Potency [1]: inactive
Potency [2]: inactive
Potency [3]: inactive
Potency [4]: inactive
Potency [5]: inactive
outcome [6]: inactive
Potency [7]: inactive
Potency [8]: inactive
Potency [9]: inactive
Potency [10]: inactive
Potency [16]: inactive
Potency [17]: inactive
Potency [14]: inactive
Potency [12]: inactive
Potency [13]: inactive
outcome [18]: inactive

CC(CCl)OC(C)CCl (centres undefined)
Potency [1]: inactive
Potency [2]: inactive
Potency [3]: inactive
Potency [4]: inactive
Potency [5]: inactive
outcome [6]: inactive
Potency [7]: inactive
Potency [8]: inactive
Potency [9]: inactive
Potency [10]: inactive
Potency [17]: inactive
Potency [11]: inactive
Potency [14]: inactive
Potency [12]: inactive
Potency [13]: inactive
outcome [18]: inactive

CC(C)NC(=O)c1ccccc1N
Potency [1]: inactive
Potency [2]: inactive
Potency [3]: inactive
Potency [4]: inactive
Potency [5]: inactive
outcome [6]: inactive
Potency [7]: inactive
Potency [8]: inactive
Potency [9]: inactive
Potency [10]: inactive
Potency [11]: inactive
Potency [14]: inactive
Potency [12]: inactive
Potency [13]: inactive
outcome [18]: inactive

CCCCOC(=O)C(C)Oc1ccc(Oc2ccc(C(F)(F)F)cn2)cc1 (centres undefined)
Potency [1]: inactive
Potency [2]: inactive
Potency [3]: inactive
Potency [4]: inactive
Potency [5]: inactive
outcome [6]: inactive
Potency [7]: inactive
Potency [8]: inactive
Potency [9]: inactive
Potency [10]: inactive
Potency [16]: inactive
Potency [17]: inactive
Potency [14]: inactive
Potency [12]: inactive
Potency [13]: inactive
outcome [18]: inactive

CC(C)=CCCC(C)C=O (centres undefined)
Potency [1]: inactive
Potency [2]: inactive
Potency [3]: inactive
Potency [4]: inactive
Potency [5]: inactive
outcome [6]: inactive
Potency [7]: inactive
Potency [8]: inactive
Potency [9]: inactive
Potency [10]: inactive
Potency [17]: inactive
Potency [12]: inactive
Potency [13]: inactive
outcome [18]: inactive
